Experimental data taken from PubChem BioAssay (Tox21).
Inconclusive results are not listed. Activity calls are given as the source filed them. Unless noted, the call rests on the fitted dose curve; in most records, active means well fitted curve in the direction sought with a large enough effect in the repeat runs; inconclusive means weak or mixed curves; inactive means no such curve, though single readings can be large; an effect the other way counts as inactive or inconclusive.

Assays:
[1] = qHTS assay to identify small molecule antagonists of the androgen receptor (AR) signaling pathway using the MDA cell line in the presence of 0.5 nM R1881 - cell viability counter screen (AID 1259242); further: nearly all actives have a fitted effect of over 45% in size
Outline: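 Cells seeded at 3,000/well and allowed 5 hr at 37C, 0% CO2 before compound transfer and R1881 (0.5 nM final) addition; 16 hr later, live-cell protease fluorescence indicated cytotoxicity.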

[2] = target: Estrogen receptor (Homo sapiens) (UniProt P03372); test: qHTS assay to identify small molecule antagonists of the estrogen receptor alpha (ER-alpha) signaling pathway using the BG1 cell line in the presence of 0.1 nM 17-beta-estradiol (AID 1259244); further: nearly all actives have a fitted effect of over 50% in size; further: potency means the concentration at half of the fitted maximal effect
Outline: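 Luciferase signal from VM7Luc4E2 ERE-reporter cells, co-dosed with test compound and 0.1 nM final 17beta-estradiol for 22 h, read with ONE-Glo.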

[3] = qHTS assay to identify small molecule HDAC inhibitors - cell viability counter screen (AID 1259365); further: series mostly up to about 92 µM; nearly all actives have a fitted effect of over 50% in size
Outline: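 To flag cytotoxic hits, 1,500 wild-type HCT-116 cells per well, plated the day before, receive test compounds for 2hr at 37 C before CellTiter-Glo reagent and a luminescence read.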

[4] = qHTS assay to identify small molecule agonists of the sonic hedgehog signaling (Shh) pathway - cell viability counter screen (AID 1259366); further: nearly all actives have a fitted effect of over 50% in size; further: potency means the concentration at half of the fitted maximal effect
Outline: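 Fluorescence from CellTiter-Fluor reports live cells in this counter screen. NIH/3T3-derived Gli1-Luc reporter cells receive test compounds for 24hr at 37C; reagent goes in at 23hr.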

[5] = qHTS assay to identify small molecule antagonists of the sonic hedgehog signaling (Shh) pathway - cell viability counter screen (AID 1259367); further: nearly all actives have a fitted effect of over 55% in size; further: potency means the concentration at half of the fitted maximal effect
Outline: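 Fluorescence read-out (CellTiter-Fluor, 1 hr at 37C) taken after 23 hr compound treatment of 3T3 Gli1-Luc cells stimulated with conditioned medium. Cells were seeded at 2,000 per well and pre-incubated 4 hr.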

[6] = qHTS assay to identify small molecule agonists of the sonic hedgehog signaling (Shh) pathway (AID 1259368; calls by dose curve; further: nearly all actives have a fitted effect of over 15% in size; further: potency means the concentration at half of the fitted maximal effect)
Outline: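 Following a 24 hr incubation with DMSO-dissolved compounds at 37 C, 5% CO2, Gli1-Luc NIH/3T3-derived cells received luciferase reagent for 30 min at room temperature prior to luminescence measurement.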

[7] = qHTS assay to identify small molecule antagonists of the sonic hedgehog signaling (Shh) pathway (AID 1259369; calls by dose curve; further: nearly all actives have a fitted effect of over 45% in size; further: potency means the concentration at half of the fitted maximal effect)
Outline: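 Read-out is luminescence from a firefly luciferase gene controlled by the Gli1 response element, in 3T3Gli1-Luc cells pre-incubated 4hr then exposed to compounds and conditioned medium for 24hr.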

[8] = target: Estrogen receptor beta (Homo sapiens) (UniProt Q92731); test: qHTS assay to identify small molecule agonists of the estrogen receptor beta (ER-beta) signaling pathway (AID 1259377; active means well fitted activation curve with a large enough effect in the signal ratio in the repeat runs, not every such curve was filed as active; the % refers to the signal ratio)
Outline: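 Screening used GripTite ER-beta-UAS-bla cells held in 2% charcoal-stripped FBS medium. After overnight (16 hr) compound incubation at 37C, beta-lactamase activity was detected with a FRET substrate by fluorescence.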

[9] = target: Estrogen receptor beta (Homo sapiens) (UniProt Q92731); test: qHTS assay to identify small molecule antagonists of the estrogen receptor beta (ER-beta) signaling pathway (AID 1259378; active means well fitted inhibition curve with a large enough effect in the signal ratio in the repeat runs, not every such curve was filed as active; the % refers to the signal ratio)
Outline: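 ER-beta-UAS-bla HEK293T cells in 2% charcoal-stripped FBS medium treated with compound plus 1nM final 17-beta-estradiol for 16 hr at 37C. Beta-lactamase reporter read by FRET substrate fluorescence after 2 hours at room temperature.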

[10] = qHTS assay to identify small molecule agonists of the androgen receptor (AR) signaling pathway in the presence of an antagonist - cell viability counter screen (AID 1259379); further: nearly all actives have a fitted effect of over 25% in size; further: potency means the concentration at half of the fitted maximal effect
Outline: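 Each compound was tested at 15 concentrations on MDA-kb2 cells in the presence of 3.0uM nilutamide. Viability was measured by CellTiter-Fluor fluorescence after a 16 hr incubation at 37C in a CO2-free atmosphere.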

[11] = qHTS assay to identify small molecule agonists of the estrogen receptor beta (ER-beta) signaling pathway - cell viability counter screen (AID 1259380); further: nearly all actives have a fitted effect of over 30% in size; further: potency means the concentration at half of the fitted maximal effect
Outline: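 Compounds dissolved in DMSO were pin-transferred onto ER-beta-UAS-bla HEK293T cells that had settled 6 hr, and exposure ran 16 hr at 37C. Following the reporter read, CellTiter-Glo luminescence after 30 min at room temperature indicated cytotoxicity.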

[12] = target: Estrogen receptor (Homo sapiens) (UniProt P03372); test: qHTS assay to identify small molecule agonists of the estrogen receptor alpha (ER-alpha) signaling pathway in the presence of an antagonist (AID 1259383; calls by dose curve; further: top concentration of the series differs between compounds; nearly all actives have a fitted effect of over 15% in size)
Outline: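 Luminescent ERE-luciferase reporter, VM7Luc4E2 cells (endogenous ER-alpha); 10.0nM ICI-182,780 final; 15-point compound titration; 22hr at 37C; ONE-Glo, 30min RT.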

[13] = qHTS assay to identify small molecule HDAC inhibitors (AID 1259364); further: potency means the concentration at half of the fitted maximal effect;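 further: wild-type HCT-116 cells with endogenous class I/II HDAC activity; nearly all actives have a fitted effect of over 45% in size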
Outline: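 HCT-116 wt cells, 1,500/well, overnight attach. Compounds (DMSO) 2 h, 37 °C. HDAC-Glo I/II, 30 min RT. Luminescence.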

[14] = qHTS assay to identify small molecule antagonists of the estrogen receptor beta (ER-beta) signaling pathway - cell viability counter screen (AID 1259382); further: series mostly up to about 92 µM; nearly all actives have a fitted effect of over 55% in size
Outline: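 CellTiter-Glo ATP luminescence measured after the LiveBLAzer read in the same wells; ER-beta-UAS-bla HEK293T cells, 16 hr compound treatment with 1nM 17-beta-estradiol agonist at 37C, 5% CO2.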

[15] = qHTS assay to identify small molecule agonists or antagonists of the thyroid stimulating hormone receptor (TSHR) signaling pathway - wild type cell line counter screen (AID 1259384; calls by dose curve)
Outline: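 Wild-type Hek293 cells, 800/well, 18 h at 37C, then compound with Ro20-1724 for 30 min RT. cAMP by HTRF (cAMP-d2/anti-cAMP cryptate), 1 h RT, fluorescence read. 15 concentrations, triplicates.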

[16] = target: Thyrotropin receptor (Homo sapiens) (UniProt P16473); test: qHTS assay to identify small molecule antagonists of the thyroid stimulating hormone receptor (TSHR) signaling pathway (AID 1259385; calls by dose curve; further: nearly all actives have a fitted effect of over 20% in size)
Outline: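 TSHR-HEK293 cells (800/well) plated 18 h, then compounds with Ro20-1724 and TSH at 1.5 ng/mL final, 30 min at room temperature. cAMP quantified by HTRF (cAMP-d2/anti-cAMP-cryptate, 1 h); 15 concentrations in triplicate.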

[17] = qHTS assay to identify small molecule agonists of the estrogen receptor alpha (ER-alpha) signaling pathway in the presence of an antagonist - cell viability counter screen (AID 1259386);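 further: cells exposed to compounds for 22 h at 37 °C before the viability read; nearly all actives have a fitted effect of over 30% in size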; further: potency means the concentration at half of the fitted maximal effect
Outline: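 Using estrogen-depleted VM7Luc4E2 cells, the 15-concentration compound series was applied together with 10.0nM ICI-182,780 and incubated 22hr at 37C/5% CO2. Cell viability was then scored by CellTiter-Fluor.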

[18] = target: Androgen receptor (Homo sapiens) (UniProt P10275); test: qHTS assay to identify small molecule antagonists of the androgen receptor (AR) signaling pathway using the MDA cell line in the presence of 0.5 nM R1881 (AID 1259243); further: nearly all actives have a fitted effect of over 50% in size; further: potency means the concentration at half of the fitted maximal effect
Outline: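 Luminescence from an AR/GR-responsive MMTV-luciferase construct in MDA-kb2 breast carcinoma cells, read 30 min after ONE-Glo, following 16 hr co-treatment with compounds and 0.5 nM R1881.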

[19] = target: Androgen receptor (Homo sapiens) (UniProt P10275); test: qHTS assay to identify small molecule agonists of the androgen receptor (AR) signaling pathway in the presence of an antagonist (AID 1259381; calls by dose curve; further: nearly all actives have a fitted effect of over 15% in size; further: potency means the concentration at half of the fitted maximal effect)
Outline: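 Plated MDA-kb2 cells (3,000/well) were pre-incubated 5hr, given nilutamide (3.0uM final) or buffer, then dosed with compounds in DMSO at 15 concentrations. Luciferase activity was quantified by luminescence after 16hr at 37C.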

[20] = qHTS assay to identify small molecule phospholipidosis (PLD) inducers (AID 1259344; active means well fitted curve in the direction sought with a large enough effect; an effect the other way counts as inactive or inconclusive)
Outline: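 Read-out is LipidTOX Red fluorescence (ex 595/em 615) imaged in HepG2 cells after 24 h compound exposure at 37 C, with Hoechst nuclear counterstain (ex 352/em 461) allowing per-cell normalisation.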

Measured: Potency

Chain of Estrogen receptor beta (Homo sapiens) (Q92731 whole entry, looked up): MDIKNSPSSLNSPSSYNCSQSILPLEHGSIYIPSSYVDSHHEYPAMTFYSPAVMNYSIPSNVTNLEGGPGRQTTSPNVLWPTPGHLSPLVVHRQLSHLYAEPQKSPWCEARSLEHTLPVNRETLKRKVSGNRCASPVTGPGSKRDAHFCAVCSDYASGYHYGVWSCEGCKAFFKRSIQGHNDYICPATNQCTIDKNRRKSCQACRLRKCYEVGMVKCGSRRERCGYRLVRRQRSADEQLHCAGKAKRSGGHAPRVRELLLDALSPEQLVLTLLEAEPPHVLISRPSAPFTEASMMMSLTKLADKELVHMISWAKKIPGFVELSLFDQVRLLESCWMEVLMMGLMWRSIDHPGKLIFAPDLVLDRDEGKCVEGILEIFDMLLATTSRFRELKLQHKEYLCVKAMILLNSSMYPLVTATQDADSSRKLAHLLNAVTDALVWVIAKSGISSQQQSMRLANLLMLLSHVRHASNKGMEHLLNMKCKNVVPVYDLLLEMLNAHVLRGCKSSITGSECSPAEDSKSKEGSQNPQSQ
Chain of Androgen receptor (Homo sapiens) (P10275 whole entry, looked up): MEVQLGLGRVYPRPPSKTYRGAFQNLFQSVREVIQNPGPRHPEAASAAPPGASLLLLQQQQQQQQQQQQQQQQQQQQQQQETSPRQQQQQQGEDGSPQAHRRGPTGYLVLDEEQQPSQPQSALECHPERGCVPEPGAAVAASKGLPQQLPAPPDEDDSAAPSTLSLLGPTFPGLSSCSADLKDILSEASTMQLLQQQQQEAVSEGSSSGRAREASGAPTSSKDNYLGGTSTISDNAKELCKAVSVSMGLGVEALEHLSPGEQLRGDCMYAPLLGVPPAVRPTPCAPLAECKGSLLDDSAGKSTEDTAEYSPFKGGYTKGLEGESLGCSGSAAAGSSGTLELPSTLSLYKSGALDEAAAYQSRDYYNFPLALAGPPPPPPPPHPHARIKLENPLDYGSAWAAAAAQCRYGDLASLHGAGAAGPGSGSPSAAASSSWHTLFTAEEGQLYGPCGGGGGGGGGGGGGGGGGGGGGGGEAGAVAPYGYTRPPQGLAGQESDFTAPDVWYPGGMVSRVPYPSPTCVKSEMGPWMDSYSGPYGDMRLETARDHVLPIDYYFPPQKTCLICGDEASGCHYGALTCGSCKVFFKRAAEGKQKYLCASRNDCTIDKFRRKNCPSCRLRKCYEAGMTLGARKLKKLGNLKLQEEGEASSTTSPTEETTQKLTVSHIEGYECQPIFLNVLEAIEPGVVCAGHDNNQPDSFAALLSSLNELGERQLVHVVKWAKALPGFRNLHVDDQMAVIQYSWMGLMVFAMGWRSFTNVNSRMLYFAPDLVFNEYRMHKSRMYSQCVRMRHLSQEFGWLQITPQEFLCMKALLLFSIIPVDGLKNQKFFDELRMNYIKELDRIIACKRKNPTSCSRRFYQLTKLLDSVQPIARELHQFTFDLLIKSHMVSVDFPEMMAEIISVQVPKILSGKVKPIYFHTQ
Chain of Thyrotropin receptor (Homo sapiens) (P16473 whole entry, looked up): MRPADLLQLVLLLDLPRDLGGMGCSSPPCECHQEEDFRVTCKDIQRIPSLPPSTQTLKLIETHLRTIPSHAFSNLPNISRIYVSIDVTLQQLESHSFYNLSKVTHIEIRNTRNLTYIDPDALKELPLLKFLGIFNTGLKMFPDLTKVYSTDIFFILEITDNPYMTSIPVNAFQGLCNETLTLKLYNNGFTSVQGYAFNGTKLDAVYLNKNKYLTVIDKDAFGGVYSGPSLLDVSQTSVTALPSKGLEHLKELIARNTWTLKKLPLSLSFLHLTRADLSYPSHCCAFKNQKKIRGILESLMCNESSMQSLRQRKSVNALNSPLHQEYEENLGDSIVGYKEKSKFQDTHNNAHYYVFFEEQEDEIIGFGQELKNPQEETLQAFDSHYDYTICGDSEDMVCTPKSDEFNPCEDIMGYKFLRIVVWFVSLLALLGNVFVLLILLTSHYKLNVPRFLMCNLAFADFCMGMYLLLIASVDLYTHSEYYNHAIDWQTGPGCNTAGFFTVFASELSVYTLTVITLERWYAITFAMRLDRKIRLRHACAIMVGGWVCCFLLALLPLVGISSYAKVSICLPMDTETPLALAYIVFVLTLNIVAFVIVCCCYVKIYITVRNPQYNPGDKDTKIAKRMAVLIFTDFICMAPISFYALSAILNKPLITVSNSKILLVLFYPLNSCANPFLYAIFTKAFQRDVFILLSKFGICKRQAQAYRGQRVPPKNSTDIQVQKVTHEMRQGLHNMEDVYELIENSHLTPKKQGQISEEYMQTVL
Chain of Estrogen receptor (Homo sapiens) (P03372 whole entry, looked up): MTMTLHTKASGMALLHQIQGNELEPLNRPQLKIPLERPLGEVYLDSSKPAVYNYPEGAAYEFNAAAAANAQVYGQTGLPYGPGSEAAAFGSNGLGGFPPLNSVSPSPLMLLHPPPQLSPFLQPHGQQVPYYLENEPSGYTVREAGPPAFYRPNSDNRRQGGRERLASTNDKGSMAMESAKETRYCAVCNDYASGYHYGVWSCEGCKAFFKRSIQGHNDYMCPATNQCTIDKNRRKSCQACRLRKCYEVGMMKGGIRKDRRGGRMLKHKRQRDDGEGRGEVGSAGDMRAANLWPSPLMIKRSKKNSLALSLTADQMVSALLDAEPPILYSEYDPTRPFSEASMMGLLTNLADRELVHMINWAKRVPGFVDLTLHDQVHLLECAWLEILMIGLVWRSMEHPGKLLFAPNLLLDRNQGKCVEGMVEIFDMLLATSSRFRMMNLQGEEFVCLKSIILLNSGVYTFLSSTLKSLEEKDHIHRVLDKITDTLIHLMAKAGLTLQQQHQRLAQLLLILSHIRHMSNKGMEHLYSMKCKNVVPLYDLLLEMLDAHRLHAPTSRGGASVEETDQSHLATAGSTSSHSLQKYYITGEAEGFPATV

Cc1cc(C(=C2C=CC(=Nc3ccc(S(=O)(=O)O)cc3S(=O)(=O)O)C=C2)c2ccc(Nc3ccc(S(=O)(=O)O)cc3)cc2)ccc1N
not listed: [13] | [14] | [15] | [16] | [17] | [18] | [19] | [20]
inactive: all other assays above

CC(C)(C)C(=O)O
not listed: [2] | [7] | [12] | [18] | [19] | [20]
inactive: all other assays above

O=C(C(=O)c1ccccc1)c1ccccc1
inactive: [1] | [3] | [4] | [5] | [6] | [7] | [10] | [11] | [14] | [17]

O=S(=O)(c1ccccc1)c1ccc(Cl)cc1
not listed: [2] | [3] | [9] | [12] | [17] | [18] | [19] | [20]
inactive: all other assays above

O=c1[nH]c2ccc(S(=O)CCN3CCC(Cc4ccc(F)cc4)CC3)cc2o1 (stereo not given)
not listed: [2] | [9] | [10] | [13] | [17] | [18] | [19] | [20]
inactive: all other assays above

CC1=CC(=O)CC(C)(C)C1(O)/C=C/C(C)=C\C(=O)O (stereo not given)
inactive: [1] | [13] | [4] | [5] | [6] | [10] | [11] | [15] | [16] | [17]

O=C(c1ccc(O)cc1)c1ccc(Cl)cc1
inactive: [1] | [5] | [6] | [11] | [14]

Nc1nccs1
inactive: [1] | [3] | [4] | [5] | [6] | [8] | [9] | [10] | [11] | [14] | [17]

Nc1nc(Cl)nc2c1ncn2[C@@H]1O[C@H](CO)[C@@H](O)[C@@H]1F
active: [7] 0.841 µM
not listed: [2] | [3] | [6] | [9] | [13] | [18] | [19] | [20]
inactive: all other assays above

CC(=O)OCC(=O)[C@H]1CC[C@H]2[C@@H]3CCC4=CC(=O)CC[C@]4(C)[C@H]3CC[C@]12C
active: [7] 11.9 µM | [19] 3.76 µM
not listed: [1] | [9] | [11] | [16] | [20]
inactive: all other assays above

CC1=C(/C=C/C(C)=C\C=C\C(C)=C\C(=O)O)C(C)(C)CCC1
active: [6] 8.63 µM
inactive: [1] | [13] | [3] | [7] | [12]

O=[N+]([O-])c1cccc(S(=O)(=O)NCCNS(=O)(=O)c2cccc([N+](=O)[O-])c2)c1
not listed: [1] | [8] | [9] | [12] | [13] | [15] | [16] | [17]
inactive: all other assays above

O=C(Nc1ccc([N+](=O)[O-])cc1)Nc1ccc([N+](=O)[O-])cc1
inactive: [1] | [13] | [3] | [5] | [6] | [8] | [14] | [15] | [17]

C[C@]12CCC(=O)C=C1C=C[C@@H]1[C@@H]2CC[C@@]2(C)[C@H]1CC[C@@]21CCC(=O)O1
not listed: [2] | [7] | [9] | [13] | [17] | [18] | [19] | [20]
inactive: all other assays above

CCOC(=O)N1CCC(n2c(=O)[nH]c3cc(Cl)ccc32)CC1
active: [18] 21.1 µM | [2] 23.7 µM | [10] 29.8 µM | [17] 23.7 µM
not listed: [1] | [7] | [9] | [12] | [14] | [20]
inactive: all other assays above

CCCc1c(OCCCOc2ccc(OCC(=O)O)cc2)ccc(C(C)=O)c1O
active: [11] 17.2 µM
not listed: [1] | [8] | [9] | [13] | [14] | [20]
inactive: all other assays above

CCc1cccc(N(C)C(N)=Nc2cccc3ccccc23)c1
active: [11] 2.66 µM
not listed: [1] | [2] | [3] | [7] | [9] | [12] | [16]
inactive: all other assays above

COC(=O)Nc1nc2ccc(C(=O)c3cccs3)cc2[nH]1
active: [13] 11.9 µM | [7] 0.335 µM
not listed: [2] | [5] | [9] | [12] | [18] | [19] | [20]
inactive: all other assays above

C/C=C(\C)C(=O)OCCC(C)CCC=C(C)C (stereo not given)
inactive: [1] | [13] | [4] | [5] | [6] | [7] | [8] | [9] | [10] | [11] | [17]

O=C(N/N=C/c1ccc([N+](=O)[O-])o1)c1ccc(O)cc1
inactive: [13] | [3] | [19] | [14] | [12] | [15] | [16]
active: [18] 3.76 µM | [2] 26.6 µM | [4] 29.8 µM | [5] 18.8 µM | [7] 11.9 µM | [10] 11.9 µM
